Rows were chosen to be rich in hits. Some 2.4% of all compounds tested hit in one or more screens of this group.
D2 ag-1: activates the human D2 dopamine receptor; 340,000 compounds, 0.53% hits; activation, % at 2 µM; HEK293 T-REx D2 cells, calcium flux agonist mode; P14416;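 active = activation over 3 SD above normal in the single-dose calcium agonist read, cut at about 30% in these data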; also: 0% is about no effect
Target sequence (P14416 whole entry, looked up): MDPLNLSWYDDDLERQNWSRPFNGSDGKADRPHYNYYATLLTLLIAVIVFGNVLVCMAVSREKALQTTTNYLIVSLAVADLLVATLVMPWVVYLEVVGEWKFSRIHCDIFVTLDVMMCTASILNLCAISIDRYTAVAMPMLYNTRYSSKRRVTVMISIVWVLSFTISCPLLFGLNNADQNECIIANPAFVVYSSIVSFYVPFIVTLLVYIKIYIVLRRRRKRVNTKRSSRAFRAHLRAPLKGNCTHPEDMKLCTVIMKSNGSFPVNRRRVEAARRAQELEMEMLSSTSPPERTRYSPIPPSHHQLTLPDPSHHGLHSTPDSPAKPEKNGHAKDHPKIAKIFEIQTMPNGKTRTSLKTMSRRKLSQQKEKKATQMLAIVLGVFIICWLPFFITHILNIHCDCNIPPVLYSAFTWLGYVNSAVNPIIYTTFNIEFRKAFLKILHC
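Tetracycline-induced HEK293 Trex cells with D2 receptor force-coupled to calcium signaling, plated overnight at 30 C and loaded with no-wash calcium dye. Calcium flux read kinetically for 180 s after compound addition; responses flag agonists.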
D2 PAM-1: positive allosteric modulators of human D2 dopamine receptor; 340,000 compounds, 0.34% hits; P14416; potentiation, % at 10 µM; HEK293 T-REx D2, calcium flux, EC20 dopamine potentiation;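 active = potentiation over 3 SD above the plate norm, cut at about 30% in these data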; also: 0% is about no effect
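Using a no-wash calcium dye in inducible, force-coupled HEK293 Trex cells expressing D2, we tracked fluorescence each second for 180 s after compound, then for 180 s after EC20 dopamine to detect augmented signalling.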
D2 antag: D2 dopamine receptor (human) antagonism; P14416; inhibition, % at 10 µM; AID 485344; 340,000 compounds, 2% hits; HEK293 TREx D2 cells, calcium flux, dopamine EC80; in the data active = inhibition above about 30%; inactive = below that, where a call was filed; also: 0% is about no effect
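Dopamine at EC80 is the agonist stimulus; test compounds precede it by 180 s. Calcium flux read kinetically in a force-coupled, inducible HEK293 T-REx D2 cell line.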
D2 ag-2: human D2 receptor agonism in beta-arrestin assay. 360,000 compounds, 0.084% hits. DiscoveRx PathHunter D2 beta-arrestin, luminescence, 90 min; 100% = 57 uM dopamine signal. P14416. activation, % (concentration not given with the values); in the data active = activation above about 40%
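Agonist mode: compounds alone added to overnight-plated D2 PathHunter cells for 90 min at 37 C, with 57 uM final dopamine (EC100) defining full response. Beta-arrestin recruitment detected by chemiluminescent reagent, read after 1 h at ambient temperature.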
D2 PAM-2: positive allosteric modulators of human D2 dopamine receptor; DiscoveRx D2 beta-arrestin cells, luminescence, 90 min; 100% = 57 uM dopamine signal; potentiation, % (no concentration beside the values); AID 624464; 360,000 compounds, 0.23% hits; in the data active = potentiation above about 50%
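D2 cells co-treated with compound plus 50 nM dopamine (EC20) for 90 min at 37 deg C to detect potentiation. Beta-arrestin recruitment was read as enzyme-fragment luminescence after 1 h at ambient temperature. Full response was set by 57 uM dopamine.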
An asterisk follows results filed as active; ? = inconclusive; nt = no result given.

SMILES	D2 ag-1	D2 PAM-1	D2 antag	D2 ag-2	D2 PAM-2
CC(C)CCNC(=O)COc1ccc2c(c1)C(=O)CC(C)(C)O2	0	-1	0	-2	2
Cc1c(CNCCCc2ccccc2)c(C(=O)O)c(C)n1Cc1ccc(Cl)cc1	0	2	nt	nt	nt
Cc1ccc(-c2ocnc2C(=O)Nc2ccccc2C(=O)N2CCCC2)cc1	-1	-11	57*	0	-7
COCCNC(=S)N(CCc1c(C)[nH]c2ccc(C)cc12)Cc1cc(OC)c(OC)c(OC)c1	0	4	31*	4	4
Cc1ccc(NC(=O)CN(C)C(=O)c2ccc(COc3ccccc3)cc2)cc1	-1	-1	-2	-5	0
O=C(Cc1ccccc1)Nc1cccnc1	3	11	-26	-5	0
CCOC(=O)c1c(C)oc2nc(C)nc(N3CCN(c4cccc(C)c4C)CC3)c12	-1	-4	nt	nt	nt
CCC1CCCCN1C(=O)COc1ccccc1NC(C)=O (centres undefined)	-1	32*	-4	0	-13
CCOc1ccccc1NC(=O)CN1CCc2ccccc2C1	3	-7	0	4	-6
C=CCN(CC=C)CC(O)CN(c1cc([N+](=O)[O-])ccc1OC)S(=O)(=O)c1ccccc1 (centres undefined)	1	-25	66*	0	-18
Brc1ccc2nc(C3CCCCC3)c(CC3CCCCC3)n2c1	nt	nt	nt	2	2
Cc1c(NS(=O)(=O)c2ccc(NC(=O)CCC(=O)O)cc2)c(=O)n(-c2ccccc2)n1C	1	-4	30*	8	-7
Cc1ccc(CN=c2c([N+](=O)[O-])nn(-c3ccc4c(c3)OCCO4)n2O)cc1	-1	-18	3	?	135*
CS(=O)(=O)n1c2ccccc2c(=O)n1-c1ccccc1CCl	nt	nt	nt	-3	-4
COc1ccc(N2CCN(C(=O)CN(c3cccc(OC)c3)S(=O)(=O)c3ccccc3)CC2)cc1	0	4	-1	-5	-2
COc1ccc(Cl)cc1NC(=O)NCCN1CCCCC1	0	-27	58*	-2	-9
COc1cc(CNC(=O)c2cnc(SC)nc2-c2ccccc2)cc(OC)c1OC	0	3	nt	nt	nt
Cn1ncc2c(Nc3cc(C(F)(F)F)ccc3Cl)ncnc21	1	0	nt	nt	nt
CCOc1ccccc1NC(=O)CSc1nc2ccccc2c2nc(CCn3cncc3C)nn12	0	14	nt	nt	nt
CCN1CCN(c2nc(-c3ccccc3)c3ccccc3n2)CC1	0	-23	59*	-3	-24
COc1ccc2nc(SCC(=O)N3CCNC3=O)[nH]c2c1	1	6	44*	-2	-6
CC(C)(C)NC(=O)C1CCCN(S(=O)(=O)c2ccc(-n3cnnn3)cc2)C1 (centres undefined)	0	7	32*	1	-5
N/C(=N\OS(=O)(=O)c1ccc(Br)cc1)c1ccncc1	0	-7	-3	?	95*
CC(C)COP(=O)(OCC(C)C)C(O)c1ccccc1F (centres undefined)	0	-4	52*	-1	-2
COc1ccc(NS(=O)(=O)c2cc(Br)cc3c2N(C(C)=O)CC3)cc1	0	-34	63*	-18	-13
SMILES	D2 ag-1	D2 PAM-1	D2 antag	D2 ag-2	D2 PAM-2
COc1ccccc1CN1CCCC(N2CCN(c3ccccc3OC)CC2)C1 (centres undefined)	1	-14	-6	-3	-3
O=C1C2CCCCN2C(=O)N1CCCCN1CCN(c2cccc(Cl)c2)CC1 (centres undefined)	3	-17	92*	4	-11
CCNC(=S)N(CCc1c(C)[nH]c2ccc(Cl)cc12)Cc1cccnc1	18	-4	3	3	-10
CN(C)CCNC(=O)c1cccc(-c2cnc3c(NC=O)cc(/C=C/c4ccccc4)cn23)c1	nt	nt	nt	5	-2
O=C(N/N=C/c1cn(-c2ccccc2)nc1-c1cc2ccccc2o1)c1c[nH]c2ccccc12	-1	4	34*	-2	5
C/C=C(/C)C(=O)Nc1cccc(C2=NOC3(C2)C[C@@H](C(N)=O)N(C(=O)CC)C3)c1 (some centres undefined)	0	-20	43*	0	-2
O=C(Nc1cccc([N+](=O)[O-])c1)Nc1cccc([N+](=O)[O-])c1	3	-2	25	-10	-10
CCc1ccc(-c2nc(CSCC(=O)NCc3ccc(C)cc3)c(C)o2)cc1	0	1	nt	nt	nt
O=C(COC(=O)Cn1nc(-c2ccccc2)oc1=O)Nc1ccc(F)cc1	-1	4	3	7	65*
CC(C)(C)N(Cc1ccccc1)C(=O)CSc1nnc(CNc2ccc(F)cc2)o1	0	11	32*	-3	-4
CC(NC(=O)CN(C)CC(=O)Nc1ccccc1Br)c1ccccc1 (centres undefined)	-1	15	11	-2	-3
Cc1[nH]c(=O)[nH]c(=O)c1S(=O)(=O)N1CCCC(C(=O)NCCc2ccc(Cl)cc2)C1 (centres undefined)	0	-17	65*	-1	-15
Cc1ccc(OCCCN(C)C)c(Br)c1	0	8	37*	-2	-18
CNC(=S)NC1CC2CCCC(C1)N2Cc1ccc(C)cc1 (centres undefined)	0	-25	81*	-4	-20
CCOC(=O)c1cnc(-n2nc(C)cc2C)nc1NCCc1ccccc1	0	-1	34*	-4	-8
CCOC(=O)c1cc(-c2ccc(C)o2)n[nH]1	-1	-15	30*	0	-10
Cc1ccc(Cn2c(C)c(CNCCCc3ccccc3)c(C(=O)O)c2C)cc1	-1	1	nt	nt	nt
COc1ccc(N2CCN(C(=O)CCc3c[nH]c4ccccc34)CC2)cc1	2	1	19	5	-1
CCn1c(C)nc2cc(C(=O)NNC(=O)CN(C)S(=O)(=O)c3ccc(NC(C)=O)cc3)ccc21	nt	nt	nt	4	-1
CCOc1ccc(Nc2nc3c(S(=O)(=O)c4ccc(CC)cc4)nnn3c3ccc(Cl)cc23)cc1	0	0	nt	nt	nt
Cc1ccc(C2C(C(=O)c3cccs3)=C(O)C(=O)N2CCN2CCOCC2)o1 (centres undefined)	-2	38*	11	-4	-10
Cc1cc(Br)ccc1NC(=O)c1cc2c(=O)n(C)c3cc(Cl)ccc3c2s1	2	1	nt	nt	nt
COc1ccc(NC(=O)C2CCCO2)cc1Cl (centres undefined)	0	-14	31*	-2	-4
Cc1ccc(NC(=O)C2CCC(CNS(=O)(=O)c3ccc4c(c3)CCCC(=O)N4)CC2)cc1F (centres undefined)	nt	-1	nt	nt	nt
O=C(NC1CCN(Cc2ccccc2)CC1)c1ccc(Cl)cc1Cl	1	-20	61*	1	-86
CCc1ccc2oc(-c3ccc(C)c(NC(=O)c4ccc(C#N)cc4F)c3)nc2c1	0	2	nt	nt	nt
COC(=O)c1cc2c(cc1NC(=O)c1cnn(-c3ccccc3)c1-n1cccc1)OCO2	0	nt	nt	nt	nt

Source: PubChem BioAssay
